Results from PubChem BioAssay AID588676 (Johns Hopkins Ion Channel Center, 2011).
Out of some 310,000 compounds screened, about 3,900 (1.3%) were called active.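 Rule for the calls: active = calcium-response B-score plate-corrected more than 3 library SD below zero, starting fluorescence within 5 deviations, no agonist response on first addition; inactive = the rest.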 Many of the other results were omitted from the sample, so actives are more common in it than they were.

target: Mas-related G-protein coupled receptor member X1 (Homo sapiens) (UniProt Q96LB2); assay: antagonists of human MrgX1 receptor, primary screen, HEK293 cells, Fluo-4 calcium flux (AID 588676); settings: Fluo-4, BAM8-22 antagonism, at 10 µM; active compounds read low;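 for B-score: peak minus trough fluorescence over baseline after final BAM8-22 challenge near maximal dose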
Sequence (Q96LB2 whole entry, looked up): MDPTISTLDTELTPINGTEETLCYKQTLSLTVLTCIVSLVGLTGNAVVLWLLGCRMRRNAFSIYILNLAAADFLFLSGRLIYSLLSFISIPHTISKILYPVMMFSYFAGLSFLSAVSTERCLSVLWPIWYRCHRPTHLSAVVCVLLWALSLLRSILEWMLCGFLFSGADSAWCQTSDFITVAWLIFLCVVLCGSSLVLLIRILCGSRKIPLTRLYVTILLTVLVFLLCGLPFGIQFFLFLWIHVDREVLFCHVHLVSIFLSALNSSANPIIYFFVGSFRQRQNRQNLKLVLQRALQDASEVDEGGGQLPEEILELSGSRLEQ

B-score, inactive:
O=c1c2c(nc3cc(-c4cccc(Cl)c4)[nH]n13)CCCC2
COc1cc(C(=S)N2CCOCC2)cc(OC)c1OC(=O)c1cc([N+](=O)[O-])c(C)c([N+](=O)[O-])c1
CNc1nc2c(C)cccn2c(=O)c1C=Nc1ccc(OC)cc1
Cc1ccc(S(=O)(=O)N2[C@@H](c3ccccc3F)C(C(=O)O)=CC[C@H]2c2ccc(Cl)cc2)cc1
C=CCn1c(=NC(=O)c2cccs2)sc2cc(NC(C)=O)ccc21
CCOc1ccc2nc(NC(=O)c3cc([N+](=O)[O-])ccc3N3CCOCC3)sc2c1
Cc1cc(NC(=O)/C=C/C(=O)N(c2ccccc2C)C(C(=O)NC2CCCC2)c2ccc(F)cc2)no1 (stereo not drawn)
Cc1cccc(NC(=O)Cn2c(=O)n(Cc3ccccc3)c(=O)c3c(C)c(C)sc32)c1
CCOC(=O)C1CCN(C(=O)CN2C(=O)c3cccnc3Oc3ccc(C)cc32)CC1
FC(F)(F)c1cc(-c2ccco2)nc(NCc2ccc(Cl)cc2)n1
CC1CCC(NC(=O)C2c3ccccc3C(=O)N2Cc2ccc3c(c2)OCO3)CC1 (stereo not drawn)
CCOC(=O)C1C(=O)NC(N2CCN(c3ccccc3)CC2)=NC1c1ccco1 (stereo not drawn)
Cc1ccc(/C=N/NC(=S)Nc2cccc(S(=O)(=O)N(C)C)c2)o1
CCS(=O)(=O)N1Cc2ccccc2CC1C(=O)Nc1nc2ccc(F)cc2s1 (stereo not drawn)
CCc1nn(-c2cc(Oc3cccc4ccccc34)nc(-c3ccccc3)n2)c(N)c1C#N
COc1ccc(C(C#N)Nc2ccccc2C)cc1 (stereo not drawn)
CC1CC(C)CN(C(=O)CCNC(=O)Cn2cnc3ccccc3c2=O)C1 (stereo not drawn)
CCCCCC1CCC(c2nnc(SCC(C)=O)o2)CC1 (stereo not drawn)
CCSc1sc(CC)cc1C=O
O=C(N/N=C/c1cc(Cl)cc([N+](=O)[O-])c1O)C(O)(c1ccccc1)c1ccccc1
COc1ccc(Br)cc1/C=N/n1c(C)nnc1C
CC(OC(=O)CCCOc1ccccc1)C(=O)Nc1ccc(Cl)cn1 (stereo not drawn)
COc1ccc(CCNC(=O)C2CCCN(Cc3nc(-c4cccc(Cl)c4)oc3C)C2)cc1OC (stereo not drawn)
CC(=O)c1cnn(-c2cc(Oc3ccc(F)cc3)ncn2)c1C
Cc1ccccc1N1CC(C(=O)Nc2ccc(S(=O)(=O)N3CCCC3)cc2)CC1=O (stereo not drawn)
NC(N)=NCCCc1cn(CC(=O)N2CCNCC2)nn1
CC1=NN(c2cccc(Cl)c2)C(=O)C12CC(C)=C(C)CS2 (stereo not drawn)
CCOc1ccc(CN2CCN(Cc3ccc4cc(F)ccc4n3)CC2CCO)cc1 (stereo not drawn)
Cc1ccc(OCc2nc3ccccc3n2C)cc1
COc1ccc([N+](=O)[O-])cc1-c1nc2ccccc2nc1-c1ccccc1
O=C(NCC(c1cccs1)N1CCOCC1)c1cc(Cl)ccc1[N+](=O)[O-] (stereo not drawn)
Cc1ccc2oc(=O)c3cnn(CC(=O)N(Cc4ccco4)C4CCCCC4)c3c2c1
CCOc1cc(S(=O)(=O)NCc2ccc3c(c2)OCO3)ccc1F
Cc1cc(C)cc(NC(=O)C2CCN(c3nc(C)cc(C)n3)CC2)c1
COc1ccc2c(c1)C(=O)Nc1cc(Cl)ccc1N2
CCCC(=O)Nc1ccc2c(c1)nc(CCNC(=O)c1ccco1)n2C
COC(=O)c1ccc2ccccc2c1OC1OC(CO)C(O)C(O)C1NC(C)=O (stereo not drawn)
COc1ccccc1OCC(=O)Nc1ccccc1C(=O)NC1CC1
Cc1ccc(Cl)c(OCC(=O)N(C)CC(=O)Nc2ccc(N3CCOCC3)cc2)c1
O=C(C[C@H]1C(=O)N(c2ccc(F)c(F)c2)C[C@@H]1Cc1ccccc1)Nc1ccccc1
CCCCn1c(N)c(N(CC(C)C)C(=O)c2ccc(-n3c(C)ccc3C)cc2)c(=O)[nH]c1=O
CC1CCC2CCCCC2N1C(=O)c1cc([N+](=O)[O-])cc([N+](=O)[O-])c1 (stereo not drawn)
C=CCNC(=O)c1sc(SC)cc1-c1ccc(Cl)cc1
Cc1nc(CNS(=O)(=O)c2ccc(Oc3ccccc3)cc2)cs1
CCOC(=O)c1ccc2[nH]c3c(c2c1)CCCC3NC=O (stereo not drawn)
Cc1ccc(C)c(S(=O)(=O)N2CCCOC2CNC(=O)C(=O)NC2CCCCC2)c1 (stereo not drawn)
O=[N+]([O-])c1ccc2nc(-c3ccccn3)[nH]c2c1
O=C(NCC(=O)N1CCN(c2ncc(C(F)(F)F)cc2Cl)CC1)c1ccc(Br)o1
O=C(O)c1ccc(Cn2c(=S)[nH]c3cc(Cl)ccc3c2=O)cc1
O=C(NCc1ccncc1)NC12CC3CC(CC(C3)C1)C2
C/C(=N/N1CCN(Cc2cccc3ccccc23)CC1)c1cccnc1
CCc1cc2c(NC(Cc3ccccc3)C(=O)O)ncnc2s1 (stereo not drawn)
CC(C)OCCCNC(=O)c1cc(Sc2ccc(F)cc2)nc2ccccc12
O=C(NNC1=NCCC1)c1cccc(S(=O)(=O)N2CCCCC2)c1
CCCOc1ccc(CNC(=O)C2CCN(c3nn4c(=O)cc(C)nc4s3)CC2)cc1
N#CCC(=O)NC(=O)NCC1CC1
Cc1c(CCO)c(=O)[nH]n1C(=O)c1c(F)cccc1F
O=C(NC(=S)N1CCc2ccccc21)c1ccco1
COc1cccc2cc(C(N)=O)/c(=N\NC(=O)c3ccccc3)oc12
COCCOC(=O)c1c(C)oc2cc(Br)c(OCC(N)=O)cc12
O=C(Nc1cc(S(=O)(=O)N2CCOCC2)ccc1Cl)c1cc(=O)c2ccccc2o1
Cc1cc(F)ccc1S(=O)(=O)Nc1ncnc2scc(-c3ccc(F)cc3)c12
COc1cc2c(C(=O)N3CCN(C)CC3)c(CSc3ccccc3)n(C)c2cc1Br
CN(C)CCCn1c(=O)n(Cc2ccccc2)c(=O)c2c3c(sc21)CCCCC3
O=C(CN1CCN(c2ccc(Cl)cc2)CC1)c1ccccc1
CCOc1ccc(-n2cnc3c(=O)[nH]c(N)nc32)cc1
O=C(NC1CCCC1)C(c1ccc(Cl)cc1)N(C(=O)c1csnn1)C1CC1 (stereo not drawn)
O=C(CCn1c(=S)[nH]c2cc3c(cc2c1=O)OCO3)NCc1ccc(Cl)cc1
NC(=O)NC(=O)C(OC(=O)CCNS(=O)(=O)c1ccccc1)c1ccccc1 (stereo not drawn)
Cc1occc1C(=O)NC1CCCN(Cc2ccc(CC(C)C)cc2)C1 (stereo not drawn)
O=C(CN1CCN(c2ccc(O)cc2)CC1)Nc1ccc(-c2ccccc2)cc1
CCN1CCN(c2cc3nc(C)n(Cc4ccccc4)c(=O)c3cc2NC(=O)c2ccccc2F)CC1
CC(=O)Nc1ccc(Oc2ccc3c(c2)C(=O)NC3=O)cc1
COc1ccc2c3c1O[C@H]1C[C@@H](O)C=C[C@@]31CCN(C)C2
COc1cc2c(cc1OC)C(C(C)C)=NC(C)(C)C2
CCOc1ccc(C(CC(=O)O)n2cnnn2)cc1OC (stereo not drawn)
CC1CCC(NC(=O)CN(C)S(=O)(=O)c2ccc3c(c2)c(=O)n(C)c(=O)n3C)CC1 (stereo not drawn)
COc1cccc(OCCOc2cccc(/C=N/n3cnnc3)c2)c1
CN1CCN(c2ccccc2NC(=O)COc2ccc(C3CCCCC3)cc2)CC1
CCC(=O)NC(Nc1nc2ccc(C)cc2s1)(C(=O)OC)C(F)(F)F (stereo not drawn)
COC(=O)c1sccc1NC(=O)CSc1ccccc1NS(=O)(=O)c1cc(Cl)ccc1Cl
COc1cc(N)c(Cl)cc1C(=O)OCC(=O)c1ccc2c(c1)NC(=O)CO2
O=C(Nc1cc(C(F)(F)F)ccc1Cl)c1cc2nc3c(c(C(F)(F)F)n2n1)CCCC3
O=C(Cn1cc(C(=O)C2CC2)c2ccccc21)Nc1ccccc1Cl
COc1ccccc1C1C(C#N)=C(N)Oc2c1c(-c1ccccc1)nn2-c1ccccc1 (stereo not drawn)
Cc1ccc(S(=O)(=O)N2CCN(C(=O)N3CCOCC3)CC2)c(C)c1

B-score, active:
CCc1cc2c(SCC(=O)Nc3ncc(Cl)c(C)c3Cl)ncnc2s1 -4.97
COc1ccc(CC(=O)Nc2nc(-c3ccc(F)c(F)c3)cs2)cc1OC -5.43
O=C(NC(Nc1nc2ccc([N+](=O)[O-])cc2s1)(C(F)(F)F)C(F)(F)F)c1ccccc1 -6.28
NS(=O)(=O)c1ccc(NC(=S)Nc2ccc(Br)c(Cl)c2)cc1 -5.41
Cc1nn(-c2ccccc2)c2c1C(c1ccc(F)cc1)C(C#N)=C(N)O2 (stereo not drawn) -13.4
COCc1nnc(NC(=O)c2ccc3c(c2)OCO3)s1 -5.8
O=C(CCn1ccc([N+](=O)[O-])n1)Nc1nccs1 -5.19
Cc1ccc2cc(/C=N/Nc3ccc(C(=O)O)cc3)c(Cl)nc2c1 -14.6
CN(c1cccc(NC(=O)Nc2ccc(Cl)cc2)c1)S(C)(=O)=O -8.9
CCOc1ccc(CC(=O)Nc2ccc(S(=O)(=O)Nc3cc(C)on3)cc2)cc1OCC -7.96
CN(C)c1ccc(-n2cccc2/C=C2/SC(=Nc3ccc(F)cc3)NC2=O)cc1 -5.31
CCOc1cc(-c2conc2N)cc(OCC)c1OCC -6.9
Clc1ccc(-c2nc3ccccn3c2CN2CCSCC2)cc1 -5.66
Cc1cc(Nc2cc(N3CCN(C)CC3)nc(Sc3ccc(NC(=O)C4CC4)cc3)n2)n[nH]1 -6.92
Cc1ccc(C(=O)COC(=O)CCN2C(=O)C3C4CC(C(Br)C4Br)C3C2=O)cc1 (stereo not drawn) -9.31
O=C(Cc1nc2ccccc2[nH]c1=O)c1ccc(Cl)cc1 -5.73
CCOC(=O)CNC(=O)CSc1nc2cccnc2n1CC -8.3
CC1CCN(S(=O)(=O)c2nnc(NC(=O)COc3ccccc3F)s2)CC1 -4.6
COc1cccc(CCNC(=O)COc2cccc3c2OC(C)(C)C3)c1 -5.36
CCN(C(=O)CSc1nnc2ccccn12)C1CCS(=O)(=O)C1 (stereo not drawn) -5.04
Cc1cc(=O)oc2cc(NC(=O)C3CC(=O)N(Cc4ccccc4)C3)ccc12 (stereo not drawn) -7.83
CCOC(=O)N1CCN(C(=O)c2cn(C)c3ccc(S(=O)(=O)N4CCCC4)cc3c2=O)CC1 -6.83
